From ChEMBL document CHEMBL3988442, “University of Dundee, Small-Polar-MMV Screening Library” (2021)
For some of these results: Entries with a potency or affinity are not part of this list.

Tests used:
Parameters in all cases: scale not given: direction of the effect not stated beside the values
[1] = target: Protein translocase subunit SecA (Escherichia coli (strain K12)) (UniProt P10408); test: Assay to Identify E. coli SecA ATPase Inhibitors; type: functional; details: 30 µM
[2] = target: T1, Ubiquitin-activating enzyme e1, putative (Leishmania donovani (strain BPK282A1)) (UniProt E9BSI1); test: Leishmania donovani Ubiquitin Activating Enzyme (LdE1); type: functional; details: 30 µM
T1 sequence (whole entry): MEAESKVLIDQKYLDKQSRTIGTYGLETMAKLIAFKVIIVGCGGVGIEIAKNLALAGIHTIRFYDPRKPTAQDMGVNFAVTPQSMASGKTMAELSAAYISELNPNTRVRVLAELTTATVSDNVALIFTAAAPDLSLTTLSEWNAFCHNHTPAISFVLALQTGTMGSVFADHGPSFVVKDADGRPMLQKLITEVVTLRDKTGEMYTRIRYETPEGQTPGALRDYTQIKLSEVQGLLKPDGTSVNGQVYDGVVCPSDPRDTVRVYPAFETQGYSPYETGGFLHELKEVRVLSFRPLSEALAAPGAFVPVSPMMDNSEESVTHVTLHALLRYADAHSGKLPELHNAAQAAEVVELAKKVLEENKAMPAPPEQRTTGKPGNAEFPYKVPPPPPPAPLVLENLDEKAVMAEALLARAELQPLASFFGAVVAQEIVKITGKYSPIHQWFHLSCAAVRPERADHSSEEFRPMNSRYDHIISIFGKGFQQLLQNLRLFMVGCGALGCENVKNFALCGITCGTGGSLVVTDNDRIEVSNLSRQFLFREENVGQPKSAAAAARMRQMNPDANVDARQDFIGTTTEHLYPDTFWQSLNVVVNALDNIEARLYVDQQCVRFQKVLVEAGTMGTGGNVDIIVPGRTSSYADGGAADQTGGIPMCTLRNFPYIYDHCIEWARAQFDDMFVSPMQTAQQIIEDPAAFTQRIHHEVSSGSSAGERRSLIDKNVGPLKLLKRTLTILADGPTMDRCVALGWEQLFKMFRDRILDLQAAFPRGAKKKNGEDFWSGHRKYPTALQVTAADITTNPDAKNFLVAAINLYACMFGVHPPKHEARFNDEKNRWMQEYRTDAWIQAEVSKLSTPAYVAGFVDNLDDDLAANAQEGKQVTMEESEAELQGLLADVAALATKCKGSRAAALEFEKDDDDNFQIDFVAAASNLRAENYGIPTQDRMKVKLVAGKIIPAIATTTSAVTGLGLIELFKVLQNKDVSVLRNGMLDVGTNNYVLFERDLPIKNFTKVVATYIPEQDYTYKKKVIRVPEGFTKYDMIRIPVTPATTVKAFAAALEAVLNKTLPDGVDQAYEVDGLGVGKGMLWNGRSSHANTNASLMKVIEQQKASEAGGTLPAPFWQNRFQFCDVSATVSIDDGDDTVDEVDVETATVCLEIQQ

[3] = target: Sialic acid-binding Ig-like lectin 9 (Homo sapiens) (UniProt Q9Y336); test: Hs-Siglec9 ALPHAscreen SOP 20170721; details: 10 µM
[4] = test system: Trypanosoma cruzi; test: Trypanosoma cruzi phosphomannomutase and mannose-1-phosphate guanylyltransferase assay; type: functional; details: 10 µM
[5] = target: T2, Arginase-2, mitochondrial (Homo sapiens) (UniProt P78540); test: in vitro enzyme assay to detect the production of urea directly proportional to the activity of Arginase II; type: functional; details: 33.3 µM; note: in the data most compounds retested in dose-response had high values
T2 sequence (whole entry): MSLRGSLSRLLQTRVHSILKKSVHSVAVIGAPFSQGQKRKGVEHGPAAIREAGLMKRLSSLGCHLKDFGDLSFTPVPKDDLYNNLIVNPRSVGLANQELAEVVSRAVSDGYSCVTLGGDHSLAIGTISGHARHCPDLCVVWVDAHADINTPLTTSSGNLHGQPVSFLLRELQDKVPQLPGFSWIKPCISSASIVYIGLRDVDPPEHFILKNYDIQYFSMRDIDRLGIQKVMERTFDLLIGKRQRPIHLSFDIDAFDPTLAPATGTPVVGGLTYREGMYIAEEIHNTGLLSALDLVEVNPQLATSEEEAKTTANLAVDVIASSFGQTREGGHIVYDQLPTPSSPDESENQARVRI

[6] = target: T3, Proteasome subunit beta (Trypanosoma cruzi) (UniProt O96673); test: Trypanosoma cruzi proteasome chymotrypsin-like activity (TcProtChymo) assay.; note: in the data most compounds retested in dose-response had high values; type: functional; details: 9.37 µM
T3 sequence (whole entry): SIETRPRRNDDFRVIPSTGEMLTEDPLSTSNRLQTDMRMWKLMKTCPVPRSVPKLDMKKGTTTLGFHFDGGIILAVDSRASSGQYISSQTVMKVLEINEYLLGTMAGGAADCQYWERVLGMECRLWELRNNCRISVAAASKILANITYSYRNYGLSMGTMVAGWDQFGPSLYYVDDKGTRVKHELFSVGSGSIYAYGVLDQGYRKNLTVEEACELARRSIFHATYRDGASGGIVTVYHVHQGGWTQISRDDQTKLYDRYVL

[7] = species: Homo sapiens; test: To identify inhibition of the IFN signalling (Jak-Stat) pathway via expression of an eGFP reporter gene under the control of an IFN-stimulated response element (ISRE) containing MxA promoter.; type: functional; details: 30 µM
[8] = target: T4, Tyrosyl-tRNA synthetase, putative (Trypanosoma cruzi (strain CL Brener)) (UniProt Q4DSP6); test: Trypanosoma cruzi tyrosyl tRNA synthetase (TcYRS) _High Tyrosine SOP; type: functional; details: 30 µM; note: in the data most compounds retested in dose-response had high values
T4 sequence (whole entry): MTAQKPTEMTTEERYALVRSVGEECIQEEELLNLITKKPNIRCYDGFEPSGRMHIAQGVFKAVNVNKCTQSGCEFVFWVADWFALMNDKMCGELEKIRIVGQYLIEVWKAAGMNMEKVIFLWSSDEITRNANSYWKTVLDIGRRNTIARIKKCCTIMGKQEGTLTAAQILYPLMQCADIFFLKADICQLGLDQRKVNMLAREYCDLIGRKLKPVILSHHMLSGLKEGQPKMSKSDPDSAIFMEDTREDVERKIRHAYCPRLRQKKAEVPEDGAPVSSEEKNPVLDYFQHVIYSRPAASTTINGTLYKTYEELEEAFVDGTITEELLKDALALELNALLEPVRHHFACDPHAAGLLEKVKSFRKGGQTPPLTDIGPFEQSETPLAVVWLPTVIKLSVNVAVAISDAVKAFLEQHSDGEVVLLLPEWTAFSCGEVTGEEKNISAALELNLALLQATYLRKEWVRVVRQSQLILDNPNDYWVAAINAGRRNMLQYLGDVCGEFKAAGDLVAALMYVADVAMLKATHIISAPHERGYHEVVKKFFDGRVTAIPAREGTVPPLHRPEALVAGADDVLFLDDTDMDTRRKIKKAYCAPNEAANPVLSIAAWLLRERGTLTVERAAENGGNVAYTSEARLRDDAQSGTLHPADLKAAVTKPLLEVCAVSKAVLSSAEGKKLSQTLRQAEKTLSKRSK

[9] = target: T4, Tyrosyl-tRNA synthetase, putative (Trypanosoma cruzi (strain CL Brener)); test: Trypanosoma cruzi tyrosyl tRNA synthetase (TcYRS) SOP; type: functional; details: 30 µM
[10] = target: Chromo domain-containing protein 1 (Saccharomyces cerevisiae (strain ATCC 204508 / S288c) (Baker's yeast)) (UniProt P32657); test: ScCHD-1 Enzyme Inhibition Assay; type: functional; details: 30 µM; note: in the data most compounds retested in dose-response had high values
Chain of Chromo domain-containing protein 1 (Saccharomyces cerevisiae (strain ATCC 204508 / S288c) (Baker's yeast)) (P32657 whole entry, the tested form may be a part): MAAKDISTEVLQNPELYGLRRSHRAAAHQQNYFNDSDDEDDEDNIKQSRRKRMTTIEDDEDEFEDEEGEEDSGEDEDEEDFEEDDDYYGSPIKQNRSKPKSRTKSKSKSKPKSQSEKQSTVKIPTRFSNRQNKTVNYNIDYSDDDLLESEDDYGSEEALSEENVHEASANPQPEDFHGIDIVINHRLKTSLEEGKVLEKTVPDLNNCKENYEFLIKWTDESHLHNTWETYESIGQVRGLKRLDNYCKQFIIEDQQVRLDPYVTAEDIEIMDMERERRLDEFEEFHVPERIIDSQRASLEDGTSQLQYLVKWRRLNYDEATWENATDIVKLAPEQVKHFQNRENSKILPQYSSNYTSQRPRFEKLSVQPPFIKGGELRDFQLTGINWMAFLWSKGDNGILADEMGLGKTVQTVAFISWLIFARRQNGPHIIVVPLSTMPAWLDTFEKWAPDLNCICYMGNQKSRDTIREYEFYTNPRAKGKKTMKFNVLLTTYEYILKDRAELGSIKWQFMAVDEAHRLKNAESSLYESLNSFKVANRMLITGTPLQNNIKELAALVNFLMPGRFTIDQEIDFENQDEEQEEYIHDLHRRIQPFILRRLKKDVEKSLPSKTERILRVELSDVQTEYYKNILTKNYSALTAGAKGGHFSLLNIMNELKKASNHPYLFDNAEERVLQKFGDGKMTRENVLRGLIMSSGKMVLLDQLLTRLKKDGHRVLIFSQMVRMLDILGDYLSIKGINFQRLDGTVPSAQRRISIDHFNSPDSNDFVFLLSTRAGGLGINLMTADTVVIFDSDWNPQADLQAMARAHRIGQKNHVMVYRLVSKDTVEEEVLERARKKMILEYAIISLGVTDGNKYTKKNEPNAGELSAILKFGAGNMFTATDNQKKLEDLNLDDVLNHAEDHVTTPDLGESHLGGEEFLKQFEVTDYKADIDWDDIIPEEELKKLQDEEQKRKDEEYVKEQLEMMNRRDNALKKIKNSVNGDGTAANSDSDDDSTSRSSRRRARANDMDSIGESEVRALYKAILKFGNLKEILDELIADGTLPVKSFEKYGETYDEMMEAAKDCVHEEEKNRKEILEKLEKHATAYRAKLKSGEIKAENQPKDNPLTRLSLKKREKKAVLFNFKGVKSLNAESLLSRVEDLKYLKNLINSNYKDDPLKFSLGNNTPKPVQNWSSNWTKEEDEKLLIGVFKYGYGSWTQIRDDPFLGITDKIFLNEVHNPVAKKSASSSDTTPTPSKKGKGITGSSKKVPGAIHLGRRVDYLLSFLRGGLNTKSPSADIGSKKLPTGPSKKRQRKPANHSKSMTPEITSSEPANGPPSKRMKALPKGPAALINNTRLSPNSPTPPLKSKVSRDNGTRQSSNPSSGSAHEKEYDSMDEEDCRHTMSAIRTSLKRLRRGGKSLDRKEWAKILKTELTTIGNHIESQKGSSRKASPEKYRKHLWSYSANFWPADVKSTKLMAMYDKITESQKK

Chain of Protein translocase subunit SecA (Escherichia coli (strain K12)) (P10408 whole entry): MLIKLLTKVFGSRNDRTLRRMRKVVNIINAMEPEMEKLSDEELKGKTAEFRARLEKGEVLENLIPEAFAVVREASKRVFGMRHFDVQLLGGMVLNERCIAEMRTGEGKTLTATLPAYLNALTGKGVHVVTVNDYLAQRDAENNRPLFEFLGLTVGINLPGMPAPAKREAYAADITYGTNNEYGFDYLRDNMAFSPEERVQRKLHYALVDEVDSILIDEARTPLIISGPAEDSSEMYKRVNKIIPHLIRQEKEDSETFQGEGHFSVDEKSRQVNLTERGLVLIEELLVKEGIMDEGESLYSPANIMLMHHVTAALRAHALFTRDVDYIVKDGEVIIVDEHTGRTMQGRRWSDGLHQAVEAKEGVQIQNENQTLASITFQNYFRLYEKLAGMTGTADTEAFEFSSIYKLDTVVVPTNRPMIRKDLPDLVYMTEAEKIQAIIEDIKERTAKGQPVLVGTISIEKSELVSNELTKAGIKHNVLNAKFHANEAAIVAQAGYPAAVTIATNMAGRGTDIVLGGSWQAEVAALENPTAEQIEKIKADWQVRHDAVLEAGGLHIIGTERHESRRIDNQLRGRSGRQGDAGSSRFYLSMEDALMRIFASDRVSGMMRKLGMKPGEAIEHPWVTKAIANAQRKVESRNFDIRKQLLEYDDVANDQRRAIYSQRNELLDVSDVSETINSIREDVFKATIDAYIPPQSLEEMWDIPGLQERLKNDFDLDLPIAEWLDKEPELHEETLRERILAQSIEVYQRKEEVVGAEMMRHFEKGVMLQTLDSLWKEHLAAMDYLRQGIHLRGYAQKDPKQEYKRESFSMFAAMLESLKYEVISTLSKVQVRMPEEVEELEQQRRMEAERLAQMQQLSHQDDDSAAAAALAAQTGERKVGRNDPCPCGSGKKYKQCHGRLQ
Chain of Sialic acid-binding Ig-like lectin 9 (Homo sapiens) (Q9Y336 whole entry): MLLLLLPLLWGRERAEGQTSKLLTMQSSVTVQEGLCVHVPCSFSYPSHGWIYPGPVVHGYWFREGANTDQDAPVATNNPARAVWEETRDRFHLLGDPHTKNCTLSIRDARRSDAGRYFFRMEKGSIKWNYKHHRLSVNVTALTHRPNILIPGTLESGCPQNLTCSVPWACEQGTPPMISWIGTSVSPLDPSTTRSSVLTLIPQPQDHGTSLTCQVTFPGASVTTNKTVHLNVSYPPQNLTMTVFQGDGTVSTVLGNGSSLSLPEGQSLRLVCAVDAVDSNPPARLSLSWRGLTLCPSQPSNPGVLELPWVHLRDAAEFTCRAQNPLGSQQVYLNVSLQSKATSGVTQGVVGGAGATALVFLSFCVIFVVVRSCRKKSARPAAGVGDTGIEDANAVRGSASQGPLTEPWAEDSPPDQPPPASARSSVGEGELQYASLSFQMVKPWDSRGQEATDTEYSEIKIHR

| SMILES | Percent Effect [1] [%] | Percent Effect [2] [%] | Percent Effect [3] [%] | Percent Effect [4] [%] | Percent Effect [5] [%] | Percent Effect [6] [%] | Percent Effect [7] [%] | Percent Effect [8] [%] | Percent Effect [9] [%] | Percent Effect [10] [%] |
| --- | --- | --- | --- | --- | --- | --- | --- | --- | --- | --- |
| CNc1nc(C2CCCN2C(C)=O)nc2c1CCN(CC1CC1)C2 (stereo not given) | -3.68 | 9.33 | 5.24 | -0.197 | 0.885 | 12.2 | 6.58 | 3.17 | 10 | -22.7 |
| Cc1ccc(NC2CCN(C(=O)c3n[nH]c4ccccc34)CC2)nn1 | -2.85 | 5.33 | 0.786 | -5.62 | 3.55 | -2.29 | 12.2 | 3.68 | 5.13 | -6.5 |
| Fc1ccc(-c2nnc(CN3CCn4c(nnc4C4CC4)C3)o2)cc1 | -4.82 | -18.7 | 2.87 | -3.81 | 1.77 | 3.99 | -0.798 | 10 | 15.4 | -6.37 |
| NC(=O)C1CCC(NC(=O)COc2ccc(Cl)c(Cl)c2)CC1 (stereo not given) | -4.03 | 10.4 | 8.56 | 6.16 | -5.94 | 9.12 | 8.8 | 5.88 | 23.5 | -8.52 |
| O=C(c1ccco1)N1CCC2(CCC(=O)N2Cc2cccc(F)c2)CC1 | -1.47 | 14.3 | 3 | -1.31 | 0 | 6.09 | -5.56 | 5.8 | 10 | -5.07 |
| COCc1nc(C(=O)N2CCCC(n3cccn3)C2)cs1 (stereo not given) | -1.77 | 13 | 6.57 | -4.29 | 2.25 | 8.6 | -4.23 | 2.94 | 16.5 | -6.38 |
| Cn1cc(-c2nc(CNCCn3cccn3)cs2)cn1 | 3.44 | 10.3 | -15.7 | -6.67 | -0.41 | 16 | 32.9 | 8.13 | 13.2 | 27.9 |
| Cc1cccc(CN2CCC3(CCN(c4ccccn4)C3)C2=O)c1 (stereo not given) | -2.21 | 16.9 | 0.691 | 3 | -0.913 | 14 | 11.4 | 10.6 | 12.5 | -5.26 |
| COc1cccc2c1OCC(C(=O)N1CCC(N3CCOC3=O)CC1)C2 (stereo not given) | -6.75 | 13.5 | 15.6 | 4.95 | 10.8 | 9.59 | 8.78 | 9.04 | 12.2 | -5.88 |
| CNc1cc(N2CCCC2CNCc2cnc(C)cn2)ncn1 (stereo not given) | -4.22 | 0 | -3.13 | 1.78 | 6.15 | 2.47 | 21.4 | 2.39 | 1.21 | 2.01 |
| CC(c1nc(C2CC2)no1)N1CCN(Cc2ccsc2)CC1 (stereo not given) | -4.58 | 2.56 | 2.79 | 1.97 | -1.64 | 3.67 | 3.35 | 4.31 | 8.43 | -5.15 |
| Cc1noc(C2CCN(C(=O)CCNS(C)(=O)=O)CC2)n1 | -2.97 | 10.3 | 4.81 | 3.47 | 3.69 | 5.89 | 3.03 | 4.31 | 18.1 | -0.743 |
| CCN1CCN(C(=O)NCCOc2ccc3c(c2)OCO3)CC1 | -3.49 | 20.8 | 7.69 | -3.92 | 1.84 | 12.6 | -5.27 | 2.94 | 16.5 | -6.7 |
| CCc1cc(C(F)(F)F)c2c(C)nn(CC(=O)O)c2n1 | 2.1 | 9.33 | -6.26 | -4.14 | 9.29 | 11 | 15.7 | 1.06 | 10 | -20.4 |
| CC(Cn1cccn1)NC(=O)Cc1cccs1 (stereo not given) | -0.712 | 16 | 1.17 | 3.41 | 3.99 | 6.36 | 28.8 | 0.526 | 7.69 | -16 |
| O=C1N(CC2CC2)CCC12CCN(c1ncccn1)CC2 | 2.77 | 16.9 | -4.8 | -3 | 2.74 | 16.7 | 12.4 | 6.76 | 10 | -10.6 |
| CCCN1CCCn2nc(CNS(=O)(=O)c3ccc(C)cc3)cc2C1 | -8.28 | 2.7 | 2.48 | -5.72 | -3.85 | 10.3 | 5.89 | 3.72 | 9.76 | -1.82 |
| CC(C)CN(Cc1nc2c(cnn2C)c(=O)[nH]1)C(C)C | -1.52 | 10.3 | -1.47 | 5.92 | 7.38 | -3.5 | -18.2 | 5.26 | 18.1 | 0.0184 |
| FC(F)(F)c1nc(NC2CCCC2)c2ccccc2n1 | 1.99 | -2.7 | -2.53 | -0.291 | 5.94 | 9.76 | 45.1 | 0.532 | -2.44 | 35 |
| CCCc1n[nH]cc1C(=O)N1CCC(c2nccn2CCOC)CC1 | -7.31 | 16.2 | 21.9 | 8.44 | 20.6 | 7.19 | 11 | 5.85 | 12.2 | 20.9 |
| COc1cc(C)nc(N2CCN(C(=O)CN(C)C3CC3)CC2)n1 | -5.5 | 7.69 | -4.33 | -3.1 | -1.23 | 2.99 | 28.9 | -1.44 | 8.43 | 0.147 |
| Cc1cc2c(cc1C(=O)N1CC[C@H](CO)[C@@H](O)C1)OCCO2 | -9.1 | 2.7 | 2.86 | 4.37 | 1.05 | 8.22 | -0.0662 | 4.79 | 12.2 | -4.74 |
